Measurements as given in PMC4336329 (PLoS ONE, 2015).
About 14,000 (4.5%) of roughly 310,000 compounds showed an effect of 50% or more. Effects have a minus sign here. This is one part of a sample in which strong results are shown more often than they occur.

biological target: human ether-à-go-go-related gene (hERG) potassium channel (human, UniProt Q12809); assay: primary screen, population patch clamp on CHO cells stably expressing hERG; higher = less effect of the substance
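Further: peak tail current of the secondary pulse compared with the same well before compound.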

Sequence of human ether-à-go-go-related gene (hERG) potassium channel (Q12809 whole entry, looked up): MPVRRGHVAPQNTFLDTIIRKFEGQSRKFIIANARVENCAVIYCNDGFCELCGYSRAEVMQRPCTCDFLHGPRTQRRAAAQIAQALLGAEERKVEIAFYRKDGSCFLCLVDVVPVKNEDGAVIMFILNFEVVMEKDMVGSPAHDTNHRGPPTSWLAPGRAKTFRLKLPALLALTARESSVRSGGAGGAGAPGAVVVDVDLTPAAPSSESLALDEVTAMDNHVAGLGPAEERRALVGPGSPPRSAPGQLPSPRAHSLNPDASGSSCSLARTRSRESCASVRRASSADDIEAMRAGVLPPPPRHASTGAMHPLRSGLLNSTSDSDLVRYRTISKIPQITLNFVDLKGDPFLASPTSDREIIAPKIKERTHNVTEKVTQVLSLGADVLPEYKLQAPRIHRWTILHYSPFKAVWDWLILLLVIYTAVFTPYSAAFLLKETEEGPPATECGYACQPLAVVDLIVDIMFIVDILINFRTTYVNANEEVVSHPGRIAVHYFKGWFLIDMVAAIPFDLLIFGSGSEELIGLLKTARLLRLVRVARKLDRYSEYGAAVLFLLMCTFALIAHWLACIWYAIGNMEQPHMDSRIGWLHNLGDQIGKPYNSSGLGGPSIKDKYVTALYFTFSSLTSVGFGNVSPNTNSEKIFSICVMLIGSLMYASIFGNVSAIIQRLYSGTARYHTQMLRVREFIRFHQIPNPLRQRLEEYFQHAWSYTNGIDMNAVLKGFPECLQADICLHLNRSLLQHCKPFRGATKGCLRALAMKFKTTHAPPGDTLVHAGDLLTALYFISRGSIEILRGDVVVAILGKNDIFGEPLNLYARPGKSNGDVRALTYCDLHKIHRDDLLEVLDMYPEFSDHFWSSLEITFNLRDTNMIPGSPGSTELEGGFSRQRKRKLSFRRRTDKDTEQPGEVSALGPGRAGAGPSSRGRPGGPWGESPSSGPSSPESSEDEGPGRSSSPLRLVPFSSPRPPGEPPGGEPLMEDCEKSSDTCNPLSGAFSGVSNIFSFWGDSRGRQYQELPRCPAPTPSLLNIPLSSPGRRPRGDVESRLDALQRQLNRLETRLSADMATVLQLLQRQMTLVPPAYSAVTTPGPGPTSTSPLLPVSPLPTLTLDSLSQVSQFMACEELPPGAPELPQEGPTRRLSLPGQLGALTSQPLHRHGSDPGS

SMILES | hERG current change (%, negative = inhibition) at 10uM
CNC(=O)c1ccccc1Sc1ccccc1CO | 27.9%
CN(C)S(=O)(=O)N(CC(=O)Nc1ccc2ccccc2c1)c1ccccc1 | 8.45%
COc1ccc2sc(-c3ccccc3OC)c(-c3ccc4c(c3)OCCO4)c2c1 | 17.2%
Br.COc1ccc(/C=N/N(C)C2=NCCN2)c(OC)c1OC | 5.63%
O=S(=O)(Cc1ccccc1Cl)N1CCCCC1 | 1.5%
CC(=O)Nc1ccc(C(=O)N/N=C/c2ccccc2OCc2ccccc2)cc1 | 29.2%
O=C(Nc1ccc(C(=O)N2CCCC2)cc1)c1ccc(F)cc1Cl | 0.232%
Cn1c(=O)cc(OCCCC(=O)Nc2cccnc2)c2ccccc21 | 0.169%
Cc1nc(N2CCN(c3ccccn3)CC2)c2c(C)c(C(=O)Nc3c(F)cc(F)cc3Br)sc2n1 | -14.4%
COc1cccc(CN2CCN(C3CCN(c4ccccc4C)CC3)CC2CCO)c1 (stereo not drawn) | -66.2%
Cc1ccc(-c2nnn(CC(=O)N(Cc3cccs3)C(C(=O)NC(C)(C)C)c3ccco3)n2)o1 (stereo not drawn) | 14.4%
CCCCNC(=S)N/N=C1\CCCCc2ccccc21 | -64.4%
CCOC(=O)C1CCCNC1=O (stereo not drawn) | 14.8%
COC(=O)c1cccc(-n2nnnc2SCC(=O)Nc2nc3c(s2)CCCC3)c1 | -0.926%
O=C(NCCN1CCOCC1)c1cccc(NS(=O)(=O)c2ccc(Br)cc2)c1 | -34.3%
Cc1cc(OCC(=O)Nc2ccc(CN3CCCCC3)cc2)ccc1Cl | -73.9%
CCOCCOC(=O)c1[nH]c2c(c1C)C(=O)CC(c1ccccc1)C2 (stereo not drawn) | 7.35%
CCN(CC)S(=O)(=O)c1ccc(C)c(NC(=O)Cn2cnc3cc([N+](=O)[O-])ccc3c2=O)c1 | -55.7%
Cc1ncc(CN2CCCC(C(=O)Nc3ccc(-n4ccnc4C)cc3)C2)cn1 (stereo not drawn) | 12.8%
CN1CCN(C(=O)/C=C/c2ccc(Cl)c(Cl)c2)CC1 | -23%
C=CCn1c(O)c(C=Nc2c(C)n(C)n(-c3ccccc3)c2=O)c(=O)[nH]c1=O | -81.6%
Cc1cccc(OCC(=O)Nc2cc(C)ccc2O)c1 | 12.4%
CSCCC(NS(=O)(=O)/C=C/c1ccccc1)C(=O)NCCc1ccc(S(N)(=O)=O)cc1 (stereo not drawn) | 7.59%
COc1ccc(/C=N/NC(=O)C(C)Sc2ccccn2)cc1[N+](=O)[O-] (stereo not drawn) | -7.8%

SMILES | hERG current change (%, negative = inhibition) at 10uM
O=C(N/N=C/c1cccnc1)c1ccccc1OCc1cccc(Br)c1 | -17.1%
Cc1cc(Cl)nc(Cl)c1C(=O)NC(=O)NCCC(C)C | 6.83%
O=C(Nc1nnc(C2CC2)o1)c1ccc(S(=O)(=O)N2CCCc3ccccc32)cc1 | -19.3%
Cc1cc(NS(=O)(=O)c2cccc([N+](=O)[O-])c2)no1 | 28.8%
Cc1cc2cc(CCNC(=O)c3ccc(S(=O)(=O)N4CCOCC4)cc3)c(=O)[nH]c2cc1C | 6.3%
Clc1ccc(OCCCc2nc(-c3ccncc3)no2)c(Cl)c1 | -0.0206%
COc1ccc(OC)c(C(c2nnnn2Cc2ccccc2)N2CCN(C)CC2)c1.Cl (stereo not drawn) | 3.17%
Cc1ccc(N2C(=O)C(CN(C)C)C2c2ccccc2)cc1 (stereo not drawn) | -33.1%
CCc1nnc(NC(=O)CSc2ncc(-c3ccccc3)n2C)s1 | -0.226%
O=C(CCCn1c(=O)[nH]c2cc(Cl)ccc2c1=O)NCCCN1CCN(c2ccc(F)cc2)CC1 | -64.9%
COc1ccccc1NC(=O)C1=C(C)Nc2nnnn2C1c1ccncc1 (stereo not drawn) | -12.4%
O=C(COC(=O)c1ccc(Br)o1)Nc1ccc(Br)cc1 | 19%
O=C(COC(=O)c1ccc(Cl)c(S(=O)(=O)N2CCOCC2)c1)NCc1ccco1 | -17%
COc1ccccc1C(=O)N(CCC1CCCN1C)c1nc2ccccc2s1 (stereo not drawn) | -50.9%
OC(CN=c1sc2ccccc2n1CC(O)COc1ccccc1)COc1ccccc1 (stereo not drawn) | -1.46%
O=C(CN1C(=O)NC(Cc2ccccc2)C1=O)Nc1ccc(OC(F)(F)F)cc1 (stereo not drawn) | -13.9%
Cc1cccc(N2CCc3c2nc2ccccc2c3N)c1.O=C(O)C(=O)O | -53.7%
COc1ccc(C2Nc3ccccc3C(=O)N2Cc2ccccc2)cc1Cn1nnc2ccccc21 (stereo not drawn) | -25.1%
Cc1ccc(NC(=O)CN(C)C(=O)c2ccc(-n3cncn3)c([N+](=O)[O-])c2)cc1 | -49.2%
S=C(NCCc1ccccc1)NCCc1cnc[nH]1 | -4.01%
CC1Oc2cc3c(-c4c(O)cc(O)c5c(O)c6c(cc45)OC(C)C(C)C6=O)c(O)cc(O)c3c(O)c2C(=O)C1C (stereo not drawn) | 10.8%
CC(=O)c1ccc(NC(=O)c2ccc3c(=O)n4c(nc3c2)CCCCC4)cc1 | -5.23%
Cc1ccccc1CC(=O)NCC1CCCCC1 | 1.34%
CCOC(=O)N1CCN(C(=O)/C=C/c2ccc(C(C)(C)C)cc2)CC1 | -26.1%

SMILES | hERG current change (%, negative = inhibition) at 10uM
COc1ccc(N(CC(=O)N2c3ccccc3CC2C)S(=O)(=O)c2c(C)nn(C)c2C)cc1 (stereo not drawn) | -25.9%
O=C(COc1ccc2c(c1)oc(=O)c1ccccc12)NCCN1CCOCC1 | -11%
Cc1ccc2[nH]c(=O)c(CC(=O)O)c(-c3ccccc3)c2c1 | 17.7%
Nc1nc2n(n1)C(c1ccco1)CC(c1ccc(Cl)c(Cl)c1)N2 (stereo not drawn) | -31.4%
CCN1CN(CCc2ccccc2)CNC1=S | 5.61%
COc1ccc(/C=N\NC(=O)c2nn(C)cc2Cl)cc1CN1CCOCC1 | -10.6%
CC(=O)NC(Cc1ccc(F)cc1)C(=O)O (stereo not drawn) | -24.1%
Cc1ccc(-c2onc(C)c2C)cc1S(=O)(=O)N1CCOc2ccccc21 | 9.26%
CC1(C)C2CCC1(C)C(OC(=O)CCn1ccnc1)C2 (stereo not drawn) | -25.5%
O=C(c1cc2ccccc2oc1=O)N(Cc1ccco1)CC1CCCO1 (stereo not drawn) | 6.96%
COc1ccccc1/C=C/C=N/n1c(-c2ccc(F)cc2)n[nH]c1=S | 6.25%
O=C1CC(=O)N(c2ccccc2)C(=O)N1c1ccccc1 | 2.76%
Cc1cc(Nc2nnnn2-c2ccccc2)n(-c2ccccc2)n1 | -21.8%
Cc1cc(C(=O)C(=O)N(C)C)c(C)n1-c1ccc([N+](=O)[O-])cc1 | -25.7%
O=C(NCc1ccccc1CN1CCCC1)c1cccc(S(=O)(=O)Nc2ccc(F)cc2)c1 | -75.2%
O=C1c2ccccc2C(=O)c2c1cccc2N1CCOCC1 | -30.4%
CCOc1ccc(NC(=S)NC(=O)c2cncc(Br)c2)cc1 | 10.1%
COc1ccc(-c2nnnn2C)cc1S(=O)(=O)NCCc1ccccc1 | -2.23%
N#Cc1ccc(NC(=S)NC(=O)CCc2ccc(S(=O)(=O)N3CCOCC3)cc2)cc1 | 0.205%
Cc1ccc(C(=O)Nc2ccccc2N2CCOCC2)cc1S(=O)(=O)N1CCOCC1 | -55.3%
C=CCn1c(SCc2c(F)cccc2Cl)nnc1-c1ccco1 | -19.3%
Cc1ccc2c(c1)C1CN(C)CCC1N2C(=S)NC(=O)c1ccc(Cl)cc1Cl (stereo not drawn) | -71%
COCCNC(=O)c1sc2nc(-c3ccccc3)cn2c1C | -11.5%
Cc1ccc(OC(C)C(=O)N2CCCc3ccccc32)cc1 (stereo not drawn) | -16.3%

SMILES | hERG current change (%, negative = inhibition) at 10uM
O=C(CNC(=O)c1ccco1)Nc1ccc(OC(F)F)cc1 | 19.6%
CC1CCN(c2ccc3nnc(CCC(=O)N4CCN(c5ccc(F)cc5)CC4)n3n2)CC1 | -66.2%
CN(C)CCCN(C(=O)c1ccc(C(=O)c2ccccc2)cc1)c1nc2c(F)cccc2s1 | -67.3%
CCCOC(=O)c1ccc(Oc2c(-c3ccc(O)cc3O)n[nH]c2C)cc1 | -2.68%
C/C(Cn1nc([N+](=O)[O-])cc1C)=N\NC(=O)COc1ccccc1[N+](=O)[O-] | -17.4%
CCOc1cccc(=[NH+]C2CCCCC2)c2c(C)[nH]c(C)c12.[O-][Cl+3]([O-])([O-])[O-] | -70.3%
COCCNC(=O)CCc1nnc(Cc2ccc(-c3ccccc3)cc2)o1 | 14.5%
FC(F)Sc1ccc(-n2c(-c3ccc(Cl)cc3)c[n+]3c2CCC3)cc1.[Br-] | -92.6%
COc1ccc(N(CC(=O)NCc2cccnc2)S(=O)(=O)c2c(C)nn(C)c2C)cc1 | 3.1%
Cc1cc(=O)n(C)c(=O)n1CCCCOc1ccc([N+](=O)[O-])cc1 | -68.9%
Cc1cccc2cc(CN(CCN(C)C)C(=S)NCc3ccco3)c(=O)[nH]c12 | -38.9%
O=C(COC(=O)c1cccnc1Cl)c1ccccc1 | -4.84%
COc1ccc(Cl)cc1NC(=O)C(C)Sc1nncn1C (stereo not drawn) | 0.256%
COc1ccc2[nH]cc(C(=O)CN3CCCCC3)c2c1 | -8.72%
CCOc1cc2[nH]c(=S)n(CCC(=O)NCc3ccco3)c(=O)c2cc1OCC | 23.6%
Br.Cc1csc(=Nc2ccccc2)n1C | -2.07%
CCOC(=O)C1(CC2CC2)CCN(Cc2cc(Cl)c(O)c(OC)c2)CC1 | -57.1%
COc1ccc(-n2nc(C(=O)NCC(=O)NC(C)C)c3ccccc3c2=O)cc1 | 13.7%
Cc1ccc(Nc2nc(N)nc(CN3CCN(C(=O)c4ccco4)CC3)n2)cc1Cl | -74%
CCCN1C2CCCC1CC(NC(=S)Nc1cc(C)ccc1C)C2 (stereo not drawn) | 11.6%
O=C(CN(Cc1ccccc1)S(=O)(=O)c1ccc(F)cc1)NCc1ccncc1 | -52.3%
Cc1cccc(C(=O)N2CCCCCC2)c1 | 2.61%
Cc1ccc2[nH]c(=O)c(CN(CCCN(C)C)C(=O)Nc3ccc(F)cc3)cc2c1 | -70.7%
Cc1ccc(-n2cc(S(=O)(=O)c3ccc(C)cc3)[nH]c2=O)cc1 | 4.72%
